Potency and affinity values are given separately. Inconclusive results are not listed.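 How the source made its calls: active means samples whose fitted half-maximal inhibition concentration is no more than ten times the top valid dose tested; inconclusive means flat response between -70 and -30, or invalid curve fit; inactive means flat within 30 of zero, potency above limit, or signal rising.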
molecular target: Trypsin (Sus scrofa) (UniProt P00761); test: trypsin protease activity blockade – biochemical, quenched peptide fluorescence, cherry-pick, selectivity assay for Rce1 protease inhibitor project, dose response (AID 488789); settings: porcine trypsin, quenched peptide cleavage fluorescence; series mostly up to 10 µM; activity change, negative = inhibition: at the top concentration
Sequence (P00761 whole entry, looked up): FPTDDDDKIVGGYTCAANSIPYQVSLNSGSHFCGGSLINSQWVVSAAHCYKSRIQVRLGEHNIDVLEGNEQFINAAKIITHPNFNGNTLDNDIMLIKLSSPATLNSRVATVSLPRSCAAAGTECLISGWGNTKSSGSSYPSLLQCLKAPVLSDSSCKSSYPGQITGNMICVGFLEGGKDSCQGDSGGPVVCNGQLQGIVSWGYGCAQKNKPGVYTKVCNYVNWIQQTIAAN

Activity change, negative = inhibition, inactive:
CCCn1c(O)c(N=NC(=O)CNC(=O)Cc2ccc(OC)cc2)c2ccccc21 13.3%, Nc1nnnn1/N=C/c1ccccc1OCc1ccc(Cl)cc1Cl 0.248%, COc1ccc(Cc2nc3ccc(C(=O)N4CCCC4)cc3o2)cc1 15.7%, CCOc1cccc(-c2c(C(=O)N/N=C/c3cccs3)nnn2-c2nonc2N)c1 21%, CN1CCN(C(=O)c2ccc(-c3cccs3)s2)CC1 -11.7%, CCN(CC)CCN(C(=O)c1ccc2ccccc2c1)c1nc2cc3c(cc2s1)OCO3 -4.86%, COCc1c(C(=O)N/N=C/C2CC=CCC2)nnn1-c1nonc1N (configuration not stated) 29.2%, Nc1nonc1-n1nnc(C(=O)N/N=C/c2ccoc2)c1CSc1ccccc1 1.11%, CC(NC(=O)/C(C#N)=C/c1ccc(Cl)c([N+](=O)[O-])c1)c1ccccc1 (configuration not stated) 1.97%, CCOc1ccccc1CNC(=O)c1cc2occc2n1C -0.747%, COc1ccc(S(=O)(=O)N(CC(=O)N2CCCC2)Cc2ccccc2)cc1 2.3%, COc1ccc(OC)c(NC(=O)c2cc3oc4ccccc4c3cc2O)c1 -0.349%, Cc1cc(N/N=C/c2ccc(O)c(C)c2O)nc(-c2ccccc2O)n1 7.21%, Cc1cc(C)n(Cc2ccc(NC(=O)c3ccc(COc4ccccc4Br)cc3)cc2)n1 1.54%, CCN(Cc1ccccc1)S(=O)(=O)c1ccc(C(=O)N(CCCN(C)C)c2nc3c(C)c(C)ccc3s2)cc1 23.7%, O=C1CN(S(=O)(=O)c2ccc([N+](=O)[O-])cc2)CC(=O)N1 10.3%, Cc1nc(N2CCOCC2)c2cc(-c3ccccc3)sc2n1 7.9%, O=C(N/N=C/c1cn(Cc2ccccc2)c2ccccc12)c1cc(O)cc(O)c1 -6.64%, CN(C(=O)c1ccc2c(c1)SC1=NS(=O)(=O)CCN12)C(c1ccccc1)c1ccccc1 7.2%, O=C(Nc1cc(Cl)cc(Cl)c1)c1coc(=O)c(Br)c1 3.02%, CCOC(=O)c1cc2c(=O)[nH]ccc2nc1C 65.8%, CC(C)C[C@H](NC(=O)c1nc[nH]c1C(=O)N1CCNCC1)C(=O)OCc1ccccc1 6.55%, Cc1ccc(Nc2nc(-c3ccc(S(=O)(=O)N4CCOCC4)cc3)cs2)cc1Cl 3.37%, Cc1ccc(/C=N/NC(=O)c2nnn(-c3nonc3N)c2C(C)C)o1 -6.13%, N=c1c(C(=O)NCc2ccc(F)cc2)cc2c(=O)n3ccccc3nc2n1Cc1cccnc1 37.3%, O=[N+]([O-])c1cc(S(=O)(=O)N2CCCC2)ccc1NN=C1CCCCC1 6.92%, CCc1cc(=O)oc2cc(OCC(=O)N3CCC(C(=O)O)CC3)ccc12 -6.59%, COCCCNC(=S)NCCNc1nc2cc(C)cc(C)c2cc1C#N 1.37%, CCOc1ccc(-n2c(SCc3ccc([N+](=O)[O-])cc3)nnc2-c2ccc(OC)cc2)cc1 16.5%, CCCCOC(=O)Nc1nc(C)c(C(=O)OCC)s1 -2.2%, CN1CCN(CCCNC(=O)c2cc3c(-c4ccc(Cl)cc4)nn(C)c3s2)CC1 -4.72%, O=C1CCCC(O)=C1N=Nc1ccc2ncsc2c1 3.04%, O=C(O/N=C\c1ccc(N2CCCCC2)c([N+](=O)[O-])c1)c1cccc(C(F)(F)F)c1 -2.32%, COc1ccc(-c2cc(C(=O)N3CCN(c4ccccc4)CC3)c3ccccc3n2)cc1 -3.79%, CC(C)NCC(O)COCCOc1ccc(Br)cc1 (configuration not stated) 11.8%, COc1cc2ccccc2cc1C(=O)N(CCN(C)C)c1nc2ccc(C)cc2s1 -0.713%, O=C(c1cn(-c2ccccc2)nc1-c1cccs1)N1CCN(c2ccccc2)CC1 27.7%
